The values that follow come from PubChem BioAssay AID588675 (Johns Hopkins Ion Channel Center, 2011).

In all, about 310,000 compounds went through this assay and about 1,900 (0.61%) were called active.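 How the source made its calls: active means plate-corrected calcium response at least 3 library SD above typical, normal starting fluorescence, not activating the receptor alone; inactive means the rest.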 Many of the other results were omitted from the sample, so actives are more common in it than they were.

The target in the assay is Mas-related G-protein coupled receptor member X1 (Homo sapiens) (UniProt Q96LB2). Description: allosteric enhancers of human MrgX1 signaling – HEK293 cells, Fluo-4 calcium flux, primary screen (AID 588675).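 Further: compound read alongside a low EC10 to EC30 dose of BAM8-22 agonist.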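 On B-score: peak minus trough fluorescence over baseline measured at the second addition.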 The note with it: MrgX1-HEK293, Fluo-4 calcium flux, FDSS, at 10 µM; active compounds read high.
Chain of Mas-related G-protein coupled receptor member X1 (Homo sapiens) (Q96LB2 whole entry, looked up): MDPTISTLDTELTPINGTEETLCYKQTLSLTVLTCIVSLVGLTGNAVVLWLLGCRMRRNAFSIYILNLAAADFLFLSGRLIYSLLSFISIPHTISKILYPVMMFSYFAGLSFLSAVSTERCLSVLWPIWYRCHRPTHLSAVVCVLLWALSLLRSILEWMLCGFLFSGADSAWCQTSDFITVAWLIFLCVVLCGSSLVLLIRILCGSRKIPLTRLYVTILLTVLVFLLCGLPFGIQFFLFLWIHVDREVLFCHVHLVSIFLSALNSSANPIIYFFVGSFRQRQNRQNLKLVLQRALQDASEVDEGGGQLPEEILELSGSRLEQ
Consider `COc1ccc(C2(C)NC(=O)N(CC(=O)c3ccc4c(c3)OCO4)C2=O)cc1` (stereo not given), for which the B-score result was “inactive”.

On to `COc1cccc(NS(=O)(=O)c2ccc(-c3coc(C)n3)cc2)c1`, for which the B-score result is “inactive”.

As for `O=C(Nc1ccc(F)cc1)c1cc2c(s1)CCCC2`, the B-score result was “inactive”.

Take `Cc1ccc2c(=O)oc(N(C)C)nc2c1`: the B-score entry was “inactive”.

For the compound `CSc1cccc(NC(=O)C2CCCN2S(=O)(=O)c2ccc3c(c2)CCC(=O)N3)c1` (stereo not given), the B-score entry was “inactive”. Consider `CC1(C)CC(=O)C2=C(C1)N=C1SCCC(=O)N1C2c1ccc(C(F)(F)F)cc1` (stereo not given), for which the B-score entry is “inactive”.

As to `Cc1coc2c(O)cc3c(c12)OC1(N2CCCCC2)C(=O)NCCCC31` (stereo not given), the B-score result is “inactive”. Take `CCCC(=O)OCC(=O)Nc1cc(Cl)ccc1[N+](=O)[O-]`: the B-score is 9.84 (active).

As to `CCn1c(C)nc2c1C(=O)c1ccccc1C2=O`, the B-score is 6.92 (active). Under `COc1ccc(C(=O)/C=C/c2ccc(-c3ccccc3)cc2)cc1CSCC(=O)O` stands “inactive”; under `CC1CN(S(=O)(=O)c2cccc(C(F)(F)F)c2)CN1C(=O)N1CCOCC1` (stereo not given), “inactive”; under `CCN(CC(=O)NC1CCS(=O)(=O)C1)S(=O)(=O)c1ccccc1` (stereo not given), “inactive”. For `COC(=O)c1c(NC(=O)COC(=O)[C@@H](NS(=O)(=O)c2ccccc2)C(C)C)sc2c1CCC2`, the B-score result was “inactive”. Take `O=C(c1ccc(OC2CCN(C(=O)c3cccnc3)CC2)cc1)N1CCCCCC1`: the B-score is 6.62 (active). Under `CC[N+](C)(CC)CCC[n+]1c(-c2ccccc2)c2cc(N)ccc2c2ccc(N)cc21` stands “inactive”. Consider `CN(C(=O)CCNC(=O)Cn1ccc2ccccc2c1=O)c1ccc(Br)cc1`, for which the B-score result is “inactive”. On to `Cc1c(C(=O)NCC2CCCO2)sc2nc(-c3ccccc3)cn12` (stereo not given), for which the B-score result was “inactive”.

For the compound `COC(=O)[C@]1(S(=O)(=O)c2ccccc2)C[C@@H]2ON=C(c3ccc(OC)cc3)[C@@H]2C1`, the B-score result was “inactive”.

Take `CCCCN1C(N)=NC[C@@H]1CC1CCCCC1`: the B-score result was “inactive”.

In the case of `COc1ccc(-c2cc(C(F)(F)F)nc(S(C)(=O)=O)n2)cc1OC`, the B-score was 8.21 (active).

In the case of `COc1ccc(NC(=O)c2cc(-c3ccc(C)o3)nc3ccccc23)cc1`, the B-score was 8.06 (active). Under `CN(C)CCCO/N=C(\c1ccccc1)c1ccncc1` stands “inactive”; under `N#C/C=C(/c1ccc(F)cc1)N1CCOCC1`, “inactive”. As for `O=C(Oc1ccc(F)cc1)N1CCOCC1`, the B-score result was “inactive”. `COCCCNC(=O)CN1CCN(Cc2ccccc2Cl)C1=O`: the B-score result was “inactive”.

As for `COc1ccc(CCNS(=O)(=O)c2cccc([N+](=O)[O-])c2)cc1`, the B-score result is “inactive”. `CCOC(=O)C1(Cc2ccccc2C)CCCN(S(C)(=O)=O)C1` (stereo not given): the B-score result was “inactive”. Under `COC(=O)c1ccc(/C=N/N2C(C)CCCC2C)cc1` (stereo not given) stands 6.7 (active); under `Cn1c(-c2ccc(F)cc2)cc2onc(-c3ccccc3Cl)c2c1=O`, “inactive”.

Regarding `COC(=O)c1c(NC(=O)CCN2CCOCC2)sc2c1CCCC2`, the B-score result was “inactive”.

`Cc1ccc2c(c1)c1ncnc(N3CCc4ccccc4C3)c1n2C`: the B-score was 8.06 (active). As for `Cc1cc2c(cc1C)[n+](C)cn2CC(O)COCC1CC=CCC1` (stereo not given), the B-score result is “inactive”.

On to `COc1ccccc1C(CNC(=O)c1cccc(NS(=O)(=O)c2ccc(Br)cc2)c1)N(C)C` (stereo not given), for which the B-score result is “inactive”. As for `Cc1cc(N2C(=O)c3ccc(C(=O)NCc4ccccc4)cc3C2=O)no1`, the entry is “inactive”.

`CN(Cc1ccccc1)C(=O)C1CCCN(c2ncnc3c2nc2n3CCCCC2)C1` (stereo not given): the B-score entry was “inactive”. Consider `Cc1ccc(NC(=O)c2cc3ccccc3o2)cc1`, for which the B-score result was “inactive”.

For the compound `NC(=O)[C@H]1CC2(CC(c3cccc(NC(=O)[C@H]4CCC(=O)N4)c3)=NO2)CN1C(=O)c1ccccc1C(=O)c1ccccc1` (stereo not given in full), the B-score entry is “inactive”. Under `Cc1cc(NC(=O)CS(=O)(=O)c2cn(C)c3ccccc23)no1` stands “inactive”; under `CCCCN(CCCC)CCC(O)c1cc2c(Cl)cc(Cl)cc2c2cc(C(F)(F)F)ccc12` (stereo not given), “inactive”; under `CCN(c1cccc(C)c1)S(=O)(=O)c1ccc(-c2coc(C)n2)cc1`, 8.56 (active). In the case of `Cc1cccc(N2CCN(C(=O)COCc3cc(-c4ccc5c(c4)OCO5)on3)CC2)c1C`, the B-score entry is “inactive”. Under `CC1=C(C(N)=O)C(c2ccc(Br)cc2)n2ncnc2N1` (stereo not given) stands “inactive”; under `COCCCN(C(=O)CSCc1ccc(C)cc1)c1c(N)n(Cc2ccccc2)c(=O)[nH]c1=O`, “inactive”; under `COc1ccccc1C(=O)NC(=S)NC12CC3CC(CC(C3)C1)C2`, “inactive”.

Consider `O=C(O)CCN=C1CCc2ccccc2N1`, for which the B-score result is “inactive”. Turning to `Cc1ccc(N(C(=O)C(F)(F)F)C(C(=O)NC2CCCCC2)c2ccncc2)cc1C` (stereo not given), the B-score entry is “inactive”. Regarding `Cc1ccc(-c2nn(C(C)(C)C)c3ncnc(N)c23)cc1`, the B-score entry was “inactive”. Regarding `COc1ccc(Nc2nnc(C)c3ccccc23)cc1`, the B-score was 22.5 (active). Under `CCCCCCSc1ccc([C@@H]2[C@@H]3C(=O)N(CC)C(=O)[C@@H]3[C@]3(C(=O)OC)CCCCN23)cc1OC` stands “inactive”; under `COc1ccc(C(=O)CN2C(=O)NC3(CCc4ccccc43)C2=O)c(OC)c1` (stereo not given), “inactive”. As for `CC(=O)N1c2ccc(S(=O)(=O)N3CCCC(C(=O)Nc4cccc(Cl)c4)C3)cc2CC1C` (stereo not given), the figure is 16.4 (active). Under `COc1ccc(C/C(C)=N/NC(=O)c2ccncc2)cc1` stands “inactive”; under `Cc1ccccc1-n1c(C)cc(/C=C2\NC(=O)NC2=O)c1C`, “inactive”; under `COc1cc(Nc2nc3ccc(Cl)cc3n3cnnc23)cc(OC)c1OC`, “inactive”.

In the case of `COc1ccc(Cc2nnc(SCC(=O)Nc3ccc(C)c(C)c3)o2)cc1OC`, the B-score entry is “inactive”. With `COc1cccc(Cn2cnc3c([N+](=O)[O-])c(C)c(C)cc32)c1`, the B-score result is “inactive”. As to `CCS(=O)(=O)C1=NSC2=NC(=O)/C(=C\c3cc(C)n(-c4cccc(OC)c4)c3C)C(=N)N21`, the B-score was 10.5 (active). As for `COc1ccccc1CN(C)C(=O)c1cc2ccccc2o1`, the entry is “inactive”. For `CC(=O)Nc1ccc(S(=O)(=O)N2CCN(C(=O)c3ccccc3F)CC2)cc1`, the B-score result is “inactive”. With `Cc1ccc(S(=O)(=O)N2[C@@H](c3ccccc3F)C(C(=O)O)=CC[C@H]2c2ccc(Cl)cc2)cc1`, the B-score is 15.6 (active).

On to `Cc1coc2cc3oc(=O)c(CCC(=O)O)c(C)c3cc12`, for which the B-score entry is “inactive”. Under `COc1ccc(C(=O)N2CC3(C)CC2CC(C)(C)C3)cc1OC` (stereo not given) stands “inactive”; under `CCC(C)Sc1nc(C)nc2c1c(=O)n(C)c(=O)n2C` (stereo not given), 17.1 (active). For `Cc1ccc2c(C)c(C(=O)N(C)Cc3ccncn3)oc2c1C`, the B-score entry was “inactive”. For the compound `COc1ccc(NC(=O)C2C3C=CC(C3)C2C(=O)NCc2ccccn2)c(OC)c1` (stereo not given), the B-score entry was “inactive”. For the compound `COc1ccccc1CNC(=O)C1CCN(S(=O)(=O)c2ccc3c(c2)OCCO3)CC1`, the B-score entry was “inactive”. For `CN1CCN(CCC(=O)N/N=C/C=C2\N(C)c3ccccc3C2(C)C)CC1`, the B-score entry was “inactive”. Under `Cn1c(=O)c2c(nc(N/N=C/c3cccs3)n2Cc2ccc(Br)cc2)n(C)c1=O` stands “inactive”. As for `Cc1ccc([C@@H]2CC=C(C(=O)O)[C@H](c3cccc(Cl)c3)N2S(=O)(=O)c2ccc(C)cc2)cc1`, the entry is “inactive”; as for `COc1cccc(NC(=O)CSc2nnc(Cc3ccc(OC)c(OC)c3)o2)c1`, 10.7 (active); as for `CC(Oc1ccc2ccccc2c1)C(=O)NNC(=S)NC(=O)c1ccco1` (stereo not given), “inactive”. As for `CCOC(=O)c1ccccc1NC(=S)N1CCC(C(N)=O)CC1`, the entry is “inactive”.

For the compound `COc1ccc(-c2nc3cc([N+](=O)[O-])ccc3o2)cc1OC`, the B-score is 11 (active).

`COc1ccc(S(=O)(=O)N2CCCC(C(=O)NCCCn3ccnc3)C2)cc1OC` (stereo not given): the B-score result was “inactive”. Consider `OCC[C@H]1C[C@H](O)[C@@H](O)[C@]2(CCc3ccccc3O2)O1`, for which the B-score result is “inactive”. Under `CN1CC(c2ccccc2)C2(COc3ccccc3C2=O)C12C(=O)Nc1ccccc12` (stereo not given) stands “inactive”; under `O=C(CNS(=O)(=O)c1ccccc1)N1CCN(C(=O)c2ccco2)CC1`, “inactive”.

On to `CC(=O)Nc1cccc(C(=O)OCN2C(=O)c3ccccc3C2=O)c1`, for which the B-score entry is “inactive”.

With `Cc1c(C2=CCN(S(=O)(=O)c3ccc(Cl)cc3)CC2)c2ccccc2n1C`, the B-score result was “inactive”. As for `Cc1ccccc1-c1n[nH]c(=S)n1C`, the B-score entry was “inactive”. As for `COc1c(C(C)C)oc2cc3oc(=O)ccc3cc12`, the figure is 9.1 (active); as for `Cc1cc(C)cc(Oc2nc3c(C)cccn3c(=O)c2/C=C(\C#N)C(=O)NC2CCS(=O)(=O)C2)c1` (stereo not given), “inactive”. As for `C=C(C)c1cccc(C(C)(C)NC(=O)NCCN(CC)CC)c1`, the entry is “inactive”; as for `CC1CCC(CN2CCN=C2N(C)C)CC1` (stereo not given), “inactive”; as for `O=C(C[n+]1cc(Br)cc2ccccc21)c1ccc(F)cc1`, 9.24 (active). As for `CCOC(=O)c1cnc2ccc(F)cc2c1Nc1ccc2c(c1)OCCO2`, the entry is “inactive”. As to `O=C(c1ccc(OC2CCN(Cc3ccccn3)CC2)cc1)N1CCCCCC1`, the B-score entry was “inactive”. As for `Cc1cccc(Cn2cnc3c(N)c(C)c(C)cc32)c1`, the figure is 9.78 (active). As to `O=S(=O)(Nc1ccc(Oc2ncccn2)c(Cl)c1)c1ccc(F)cc1`, the B-score result is “inactive”. As for `COc1ccc(Cc2nc(-c3ccccn3)no2)cc1OC`, the figure is 8.9 (active). As for `Cc1ccc(Oc2nc3ccccc3n3c(C)nnc23)cc1`, the entry is “inactive”; as for `CCOC(=O)c1ccc(N=C2SC(C(=O)NC)CC(=O)N2CCc2ccccc2)cc1` (stereo not given), “inactive”; as for `Cc1cc(S(=O)(=O)NC2CCCC2)ccc1-n1cnnn1`, “inactive”. Turning to `CN(c1ccccc1)S(=O)(=O)c1ccc(NC(=O)COc2ccccc2)cc1`, the B-score entry is “inactive”. In the case of `CCC(=O)NC(=Nc1nc2ccccc2s1)NC(=O)CC`, the B-score result is “inactive”. Consider `CC(C)(C)Oc1ncc(Br)c(OC(C)(C)C)n1`, for which the B-score entry is “inactive”. As for `COc1cccc(OC)c1C(=O)Nc1sc2c(c1C(N)=O)CCCC2`, the entry is “inactive”; as for `CCOC(=O)c1cn(Cc2cccc(C)c2)nn1`, “inactive”; as for `CC(C)N(c1ccccc1)c1ncnc(NCCC(=O)O)c1[N+](=O)[O-]`, “inactive”. Under `Cn1c(-c2sc3cc(C(F)(F)F)cnc3c2-c2ccccc2)n[nH]c1=S` stands 9.48 (active); under `O=C(CCc1[nH]c2ccccc2c1Sc1ccccc1)N(CCO)CCO`, “inactive”. Consider `COc1cc(C2/C(=C(\O)c3ccc4c(c3)CC(C)O4)C(=O)C(=O)N2Cc2ccco2)ccc1O` (stereo not given), for which the B-score entry was “inactive”.

For the compound `O=C(O)CCn1cc(/C=C/C(=O)c2ccc(Cl)cc2)c(-c2cccc(Br)c2)n1`, the B-score result is “inactive”. Turning to `Clc1ccc(Nc2ncnc3c2nnn3Cc2ccccc2)cc1`, the B-score result was “inactive”. As for `Cc1ccsc1C1C(C#N)=C(N)OC2=C1C(=O)CC(C)C2` (stereo not given), the entry is “inactive”.
